ATG4B inh: ATG4B (human) cysteine protease inhibition; ATG4B cleavage of LC3-PLA2, NBD-HPC fluorescence, 1 h; inhibition, % at 8.33 µM; actives 0.51% (n = 340,000); in the data active = inhibition above about 40%
Target sequence (Q9Y4P1 whole entry, looked up): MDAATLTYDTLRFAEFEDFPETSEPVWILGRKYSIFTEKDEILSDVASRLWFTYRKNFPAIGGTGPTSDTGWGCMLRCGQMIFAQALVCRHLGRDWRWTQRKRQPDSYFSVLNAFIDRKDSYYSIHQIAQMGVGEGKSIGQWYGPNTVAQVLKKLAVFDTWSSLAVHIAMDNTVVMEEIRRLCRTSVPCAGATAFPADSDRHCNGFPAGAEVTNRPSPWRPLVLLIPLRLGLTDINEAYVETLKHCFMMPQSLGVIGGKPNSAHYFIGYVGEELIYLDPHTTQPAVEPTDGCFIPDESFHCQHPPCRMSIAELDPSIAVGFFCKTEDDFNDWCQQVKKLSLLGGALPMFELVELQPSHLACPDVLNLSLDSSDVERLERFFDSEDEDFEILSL
tim10-1 inh: growth inhibitors of tim10-1 mutant yeast; S. cerevisiae tim10-1 ts strain growth, BacTiter-Glo, 24 h; inhibition, % at 20 µM; actives 2.2% (n = 330,000); AID 463190;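 active = inhibition of at least 40%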;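 note: mutant grown at 25 °C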
tim23-1 inh: tim23-1 yeast growth inhibition; AID 463212; S. cerevisiae tim23-1 growth, BacTiter-Glo luminescence, 24 h; actives 1.3% (n = 330,000); inhibition, % at 20 µM;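 active = growth inhibition of the mutant yeast at or above 50%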;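 note: temperature-sensitive mutant grown at 25 °C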
SKKanGAS inh: blocks kanamycin growth of S. pyogenes SKKanGAS strain; actives 1.3% (n = 300,000); BacTiter-Glo, 6 h; inhibition, % at 7.5 µM;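 active = mean replicate score, as percent of positive control median, at least 50; inconclusive = mean below 50 but one replicate at or above 50; inactive = mean and every replicate below 50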;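 note: strain carries kanamycin resistance gene driven by streptokinase promoter and grows in 40 µg/ml kanamycin; loss of luminescence reflects streptokinase promoter inhibition or plain growth inhibition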
TIM10 inh: TIM10 yeast growth inhibition. AID 463195. S. cerevisiae TIM10 strain growth, BacTiter-Glo luminescence, 24 h. actives 1.4% (n = 330,000). inhibition, % at 10 µM;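 active = inhibition of 40% or more at the single tested concentration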;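 note: wild-type TIM10 isogenic control strain grown at permissive 25 °C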
PfHsp90 set2: inhibits growth of yeast expressing Plasmodium falciparum Hsp90. actives 0.32% (n = 310,000). S. cerevisiae expressing PfHsp90, BacTiter-Glo ATP, 48 h; yeast lacking PDR1 and PDR3 efflux regulators. inhibition, % at 9.4 µM;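 active = every replicate shows inhibition above about 80%, whatever the replicate mean, limit read from the data; inconclusive = mean inhibition reaches the set limit but some replicate falls short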
tim10-1 confirm: confirmation of tim10-1 mutant yeast growth inhibitors; shares compounds with tim10-1 inh; actives 56% (n = 7,400); S. cerevisiae tim10-1 ts strain growth, BacTiter-Glo, 24 h; inhibition, % at 20 µM; AID 463213;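 active = inhibition of yeast growth at or above a set limit in either of two repeat tests at 20 µM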;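 note: tim10-1 mutant grown at permissive 25 °C to find synthetic lethal compounds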
TIM10 conf: TIM10 yeast growth inhibition, confirmed | shares compounds with TIM10 inh | S. cerevisiae tim10 strain growth, BacTiter-Glo luminescence, 24 h | inhibition, % at 10 µM | actives 63% (n = 4,600) | AID 463215;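 active = inhibition of yeast growth at or above a set limit in either of two replicates at 10 µM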; note: this counterscreen used the strain with wild-type TIM10
tim23-1 confirm: confirmation of tim23-1 mutant yeast growth inhibitors. shares compounds with tim23-1 inh. S. cerevisiae tim23-1 growth, BacTiter-Glo luminescence, 24 h. actives 83% (n = 4,400). inhibition, % at 20 µM;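 active = inhibition above about 39% in either of two replicate wells at 20 µM, limit read from the data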;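 note: temperature-sensitive tim23-1 mutant grown at 25 °C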
ATG4B confirm: confirmation of human ATG4B inhibitors. shares compounds with ATG4B inh. ATG4B protease fluorescent substrate cleavage assay. inhibition, % at 8.33 µM. actives 92% (n = 320); in the data active = inhibition above about 39%
PLA2 counter: counter-screen for ATG4B inhibitors: human phospholipase A2; shares compounds with ATG4B inh; purified PLA2, NBD-C6-HPC fluorescence, 45 min; inhibition, % at 8.33 µM; actives 66% (n = 1,600); AID 588402; in the data active = inhibition above about 50%
Target sequence (P04054 whole entry, looked up): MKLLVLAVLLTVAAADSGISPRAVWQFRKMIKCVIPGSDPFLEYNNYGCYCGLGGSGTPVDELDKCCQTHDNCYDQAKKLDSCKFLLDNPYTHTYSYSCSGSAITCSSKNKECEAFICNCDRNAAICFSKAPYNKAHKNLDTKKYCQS
A number is an active result; . = inactive; ? = inconclusive; / = no result given. This is a sample that favours compounds with a hit; in the whole collection about 4.7% have one here.

SMILES | ATG4B inh | tim10-1 inh | tim23-1 inh | SKKanGAS inh | TIM10 inh | PfHsp90 set2 | TIM10 conf | others
Cc1sc(NC(=O)C2C3CCC(O3)C2C(=O)O)nc1-c1ccc(CC(C)C)cc1 (stereo not given) | 55.5 | 41.2 | . | . | . | . | / | tim10-1 confirm=.;PLA2 counter=69.1
COc1ccc(OC)c(CCNC(=O)c2ccc(CS(=O)Cc3cccc(Cl)c3)o2)c1 (stereo not given) | . | . | . | . | . | . | /
O=C(NC1CCCC1)c1cc(COc2ccc3ncccc3c2)on1 | . | . | . | . | . | . | /
CCCn1c(NC(=O)c2cccc(S(=O)(=O)N3CCCC3)c2)nc2ccccc21 | . | 40.9 | 50.3 | 63.6 | . | . | / | tim10-1 confirm=.;tim23-1 confirm=57.9;PLA2 counter=57.4
CCOC(=O)N/N=C\c1ccc([N+](=O)[O-])s1 | . | 53 | 87 | . | . | . | / | tim10-1 confirm=38;tim23-1 confirm=66
CCc1cccc(CC)c1NC(=O)/C(C#N)=C/c1ccccc1C(F)(F)F | . | 41 | 55 | . | 57 | . | . | tim10-1 confirm=.;tim23-1 confirm=42
CCN1C(=O)C(CC(=O)Nc2ccc(OC)cc2)N(CCCN2CCN(c3ccc(OC)cc3)CC2)C1=S (stereo not given) | . | . | . | . | . | / | /
O=[N+]([O-])c1ccc(Sc2nccn2Cc2ccccc2)cc1 | . | . | . | . | . | . | /
Cc1ccc(S(=O)(=O)Nc2ccc(S(=O)(=O)Nc3nccs3)cc2)c([N+](=O)[O-])c1 | . | 53.8 | 50.2 | . | 52.0 | . | 46.6 | tim10-1 confirm=55.2;tim23-1 confirm=52.2
Cc1ccc(CN(C)C(=O)CN2C(=O)NC3(CCCc4ccccc43)C2=O)c(C)c1 (stereo not given) | . | . | . | / | . | . | /
CCC(C)c1ccc(C(C)NC(=S)NCc2ccc(F)cc2)cc1 (stereo not given) | 63.0 | 44.2 | . | . | . | . | / | tim10-1 confirm=.;PLA2 counter=77.6
Nc1c(N2CCN(c3ccccc3)CC2)c2ccccc2oc1=O | 42.9 | 49.4 | . | . | . | . | / | tim10-1 confirm=27.4;ATG4B confirm=78.5;PLA2 counter=.
COC(=O)C1=C(C)NC(=S)NC1c1ccc(-c2cccc(Cl)c2)o1 (stereo not given) | . | 50 | 52 | . | 53 | . | . | tim10-1 confirm=39;tim23-1 confirm=49
COc1ccc(N=Nc2c(C)[nH]c3ccccc23)cc1 | . | 43 | 89 | . | . | . | / | tim10-1 confirm=40;tim23-1 confirm=78
Cc1nn(-c2ccccc2)c(Cl)c1/C=N/Nc1ccc(S(=O)(=O)Nc2ccccc2C(=O)O)cc1[N+](=O)[O-] | 66.5 | 42.3 | . | 118.6 | . | . | / | tim10-1 confirm=36.3;PLA2 counter=.
Cc1ccc(S(=O)(=O)/N=C2/NC(=O)/C(=C\c3cc(Br)cc(Br)c3O)S2)cc1 | 73.3 | 41.8 | . | / | . | . | / | tim10-1 confirm=37.0;PLA2 counter=60.0
NS(=O)(=O)c1ccc(CCNC(=O)CCc2nc3sc4c(c3c(=O)[nH]2)CCCC4)cc1 | . | . | . | . | . | / | /
FC(F)(F)c1cccc(Sc2nc(-c3ccccc3)nnc2C(F)(F)F)c1 | . | . | . | . | . | . | /
CCCN(Cc1cc2cc(OC)ccc2[nH]c1=O)C(=O)c1ccco1 | . | . | . | . | . | . | /
CCCC(=O)NC(=S)Nc1cccc(Cl)c1N1CCCCC1 | 41.1 | 43.5 | . | 100.9 | 50.0 | . | 36.2 | tim10-1 confirm=.;ATG4B confirm=56.0;PLA2 counter=.
C/C(=N\NC(=S)NCc1ccccc1)c1cccc(Br)c1 | . | 42 | . | 56 | 45 | . | . | tim10-1 confirm=.
CCSc1nsc(NC(=O)Nc2ccccc2F)n1 | . | . | . | . | . | . | /
Cc1ccc(-n2nnnc2SCC(=O)N2CCc3ccccc3C2)c(C)c1 | 43.8 | 43.9 | . | . | . | . | / | tim10-1 confirm=32.1;PLA2 counter=.
O=C1C(=O)c2c(C(=O)c3ccccc3)coc2-c2ccccc21 | 64.5 | 93.0 | 70.8 | . | 73.7 | . | 81.0 | tim10-1 confirm=91.2;tim23-1 confirm=64.6;PLA2 counter=88.8
Fc1ccc(NC(=S)Nc2ccc(F)c(Cl)c2)cc1Cl | 71.7 | 70.7 | 71.7 | 64.2 | 53.3 | . | . | tim10-1 confirm=61.5;tim23-1 confirm=64.9;PLA2 counter=76.3
SMILES | ATG4B inh | tim10-1 inh | tim23-1 inh | SKKanGAS inh | TIM10 inh | PfHsp90 set2 | TIM10 conf | others
Oc1ccc(-c2csc(Nc3ncccn3)n2)c(O)c1 | . | . | . | . | . | . | /
CCCCNC(=O)CSc1nc2ccccc2c(=O)n1CCNC(C)=O | . | . | . | . | . | . | /
O=C(Nc1nnc(Cc2ccccc2)s1)c1ccco1 | . | 50 | 54 | . | . | . | / | tim10-1 confirm=29;tim23-1 confirm=43
CCCCCCCCOC(=O)c1c(CSC(=N)N)n(C)c2cc(Br)c(OC(C)=O)cc12 | 40.4 | 45.6 | . | 74.9 | . | / | / | tim10-1 confirm=.;ATG4B confirm=64.8;PLA2 counter=.
O=C(CCl)Nc1sccc1C(=O)c1ccccc1 | . | 54 | 60 | . | 47 | . | 52 | tim10-1 confirm=55;tim23-1 confirm=50
COc1ccc(NC(=O)O/N=C2/CCCc3ccc(OC)cc32)cc1 | . | . | . | . | . | . | /
COC(=O)/C(=C\c1cccnc1)NC(=O)c1ccc(OCc2ccccc2)cc1 | . | . | . | . | . | . | /
COc1ccccc1CNC(=O)c1ccccc1OC | . | . | . | . | . | . | /
CNC(=S)NNC(=O)Cc1ccc(OC)cc1 | . | . | . | . | . | . | /
Cc1ccccc1COc1ccc(/C=C(\C#N)C(N)=O)cc1 | . | . | . | . | . | . | /
Cc1nn(C)cc1C(C)NCc1c(C(=O)N2CCCCCCC2)nc2ccc(Cl)cn12 (stereo not given) | . | . | . | . | . | . | /
O=C(NCCSCc1ccco1)Nc1cc(Cl)cc(Cl)c1 | 46.2 | 46.1 | 53.6 | . | . | . | / | tim10-1 confirm=35.0;tim23-1 confirm=55.5;PLA2 counter=62.0
CCN(CC)S(=O)(=O)c1ccc(Nc2cc(C)nc3ncnn23)cc1 | . | . | . | . | . | / | /
Fc1ccc(CNC(=S)Nc2cccc(Cl)c2)cc1 | 60.9 | 47.6 | 50.1 | . | . | . | / | tim10-1 confirm=40.8;tim23-1 confirm=51.8;PLA2 counter=67.4
O=[N+]([O-])c1cc([N+](=O)[O-])c(Oc2ccc(Br)cc2Br)cc1NN1CCCCC1 | . | . | . | . | . | . | /
CNC(=S)/N=C/NOCc1c(Cl)cccc1Cl | . | 63 | 54 | . | 53 | . | 54 | tim10-1 confirm=55;tim23-1 confirm=60
S=C(NCCC(c1ccccc1)c1ccccc1)Nc1cccc(Cl)c1 | 45.6 | 40.1 | . | 101.7 | . | . | / | tim10-1 confirm=.;PLA2 counter=69.7
NC(=S)N/N=C/c1c[nH]c2ccccc12 | . | . | . | . | . | . | /
Cc1cccc(/C=C2\Sc3ccc(C(=O)NCC4CCCO4)cc3N(C)C2=O)c1 (stereo not given) | . | . | . | . | . | . | /

Screening data (PubChem BioAssay)
